Laboratory results taken from PubChem BioAssay (EPA / NIEHS).
Results filed as inconclusive are left out. Activity calls are given as the source filed them. The calls were made as follows: active = hit-call score of the fitted dose curve at least 0.9, where 1 is the maximum; inconclusive = response in the unintended direction; inactive = score below 0.9.

target: Luciferin 4-monooxygenase (Photinus pyralis) (UniProt P08659); assay: CCTE_Simmons_QuantiLum_inhib_2: CCTE's Firefly Luciferase Inhibition Assay, Simmons Lab (AID 2283767);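 as to AC50: potency for inhibitors that lower luciferase luminescence relative to DMSO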
Outline: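 Cell-free QuantiLum luciferase, 5 ng/well; compounds 5 nM–87.5 uM final, 8 conc, 0.5% DMSO; 30 min, 37C, dark. Detection reagent (150 uM D-luciferin, 147 uM dATP, CoA, DTT, pH 7.8 final) injected per well, kinetic luminescence. Triplicate biological replicates.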

Luciferin 4-monooxygenase (Photinus pyralis), sequence (P08659 whole entry, looked up): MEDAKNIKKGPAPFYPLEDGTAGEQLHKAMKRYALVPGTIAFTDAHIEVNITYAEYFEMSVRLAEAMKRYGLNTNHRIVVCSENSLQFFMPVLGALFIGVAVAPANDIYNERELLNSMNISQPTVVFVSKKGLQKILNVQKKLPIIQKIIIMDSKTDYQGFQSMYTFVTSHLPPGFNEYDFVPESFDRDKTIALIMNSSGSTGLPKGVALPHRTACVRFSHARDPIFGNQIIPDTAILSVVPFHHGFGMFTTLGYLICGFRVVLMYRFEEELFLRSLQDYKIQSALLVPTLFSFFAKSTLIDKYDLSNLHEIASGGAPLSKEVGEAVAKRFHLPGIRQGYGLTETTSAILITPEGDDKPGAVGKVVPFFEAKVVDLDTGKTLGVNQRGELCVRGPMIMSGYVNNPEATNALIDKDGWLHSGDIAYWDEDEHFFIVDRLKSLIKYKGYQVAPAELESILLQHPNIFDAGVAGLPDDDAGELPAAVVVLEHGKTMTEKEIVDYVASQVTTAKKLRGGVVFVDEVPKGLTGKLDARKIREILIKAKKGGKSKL

Row | SMILES | outcome | AC50
1 | CCOc1ccccc1O | inactive | 
2 | Cc1cc(C)nc(NS(=O)(=O)c2ccc(N)cc2)n1 | inactive | 
3 | O=C1OC[C@H](Cc2cccc(O)c2)[C@H]1Cc1cccc(O)c1 | inactive | 
4 | O=C(O)CCCCCCCCC(=O)O | inactive | 
5 | Cc1cc(S(=O)(=O)O)ccc1N=Nc1c(O)ccc2ccccc12 |  | 27.8 µM (active)
6 | Nc1ccc2cc(S(=O)(=O)O)cc(O)c2c1N=Nc1ccccc1C(F)(F)F |  | 51.7 µM (active)
7 | O=C(O)c1ccc(O)cc1 | inactive | 
8 | CCOc1ccc(N=Nc2ccc(C=Cc3ccc(N=Nc4ccc(OCC)cc4)cc3S(=O)(=O)O)c(S(=O)(=O)O)c2)cc1 | inactive | 
9 | CC(C)CCCCCCCCCCCCCCC(=O)O | inactive | 
10 | CCc1cc(C(C)(C)C)c(O)c(C(C)(C)C)c1 | inactive | 
11 | C=C1CC[C@H](O)C/C1=C/C=C1\CCC[C@]2(C)[C@@H]([C@H](C)/C=C/[C@H](C)C(C)C)CC[C@@H]12 | inactive | 
12 | O=c1c(O)c(-c2ccc(O)cc2)oc2cc(O)cc(O)c12 |  | 34.3 µM (active)
13 | CCc1cc(Cc2cc(CC)cc(C(C)(C)C)c2O)c(O)c(C(C)(C)C)c1 | inactive | 
14 | [O-]n1ccccc1=S.[O-]n1ccccc1=S.[Zn+2] | inactive | 
15 | CCCCCC(C=O)=Cc1ccccc1 | inactive | 
16 | CS(=O)(=O)OCCCCOS(C)(=O)=O | inactive | 
17 | CN(C)c1cccc(O)c1 |  | 40.6 µM (active)
18 | CCCCCCCCC=CCCCCCCCC1=NCCN1CCO | inactive | 
19 | CSCCC=O | inactive | 
20 | CCOC(=O)c1ccc(N)cc1 | inactive | 
21 | COc1ccc(N=Nc2cc(C)c(N=Nc3ccc(S(=O)(=O)O)cc3)cc2OC)cc1 |  | 53.8 µM (active)
22 | Oc1ccc2cc(SSc3ccc4cc(O)ccc4c3)ccc2c1 | inactive | 
23 | CCCCC(CC)COC(=O)c1ccc(O)cc1 (centres undefined) | inactive | 
24 | CCCCCCCCc1ccc(S(=O)(=O)O)cc1 | inactive | 
25 | CCc1ccc(O)cc1 | inactive | 
26 | COc1ccccc1N=Nc1c(S(=O)(=O)O)cc2cc(S(=O)(=O)O)cc(NC(C)=O)c2c1O |  | 13.8 µM (active)
27 | Cc1ccc(S(=O)(=O)Oc2ccc(N=Nc3ccc(-c4ccc(N=Nc5c(O)ccc6cc(S(=O)(=O)O)cc(S(=O)(=O)O)c56)c(C)c4)cc3C)cc2)cc1 |  | 17.4 µM (active)
28 | O=C(Nc1ccc2c(O)c(N=Nc3ccc(N=Nc4ccc(S(=O)(=O)O)cc4)cc3)c(S(=O)(=O)O)cc2c1)c1ccccc1 |  | 20.7 µM (active)
29 | CC(C)NCC(O)COc1ccc(CC(N)=O)cc1 (centres undefined) | inactive | 
30 | CC(CN=Cc1ccccc1O)N=Cc1ccccc1O (centres undefined) | inactive | 

test system: not listed separately; assay: ACEA_AR_agonist_AUC_viability: ACEA Biosciences xCELLigence Real-Time Cell Analysis on Androgen Receptor Agonism for Viability (AID 2283775);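 as to AC50: viability read 80 hours after compound addition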
Outline: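 Viability endpoint from xCELLigence impedance in 22Rv1 prostate cells at 80 h. Eight-point series, 100 uM maximum final.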

Row | SMILES | outcome | AC50
31 | CCOc1ccccc1O | inactive | 
32 | O=C(O)CCCCCCCCC(=O)O |  | 2.76 µM (active)
33 | CC1(C)C(=O)N(Cl)C(=O)N1Br | inactive | 
34 | Cc1cc(S(=O)(=O)O)ccc1N=Nc1c(O)ccc2ccccc12 | inactive | 
35 | CCCCCCCCCC(=O)OC | inactive | 
36 | O=C(O)c1ccc(O)cc1 | inactive | 
37 | CCC(=O)O[C@@H]1C[C@H]2CC[C@]1(C)C2(C)C | inactive | 
38 | CC(C)CCCCCCCCCCCCCCC(=O)O | inactive | 
39 | CCc1cc(C(C)(C)C)c(O)c(C(C)(C)C)c1 | inactive | 
40 | C=C1CC[C@H](O)C/C1=C/C=C1\CCC[C@]2(C)[C@@H]([C@H](C)/C=C/[C@H](C)C(C)C)CC[C@@H]12 | inactive | 
41 | O=c1c(O)c(-c2ccc(O)cc2)oc2cc(O)cc(O)c12 | inactive | 
42 | CCc1cc(Cc2cc(CC)cc(C(C)(C)C)c2O)c(O)c(C(C)(C)C)c1 |  | 24.3 µM (active)
43 | [O-]n1ccccc1=S.[O-]n1ccccc1=S.[Zn+2] |  | 11.8 µM (active)
44 | Nc1ccccc1[N+](=O)[O-] | inactive | 
45 | CS(=O)(=O)OCCCCOS(C)(=O)=O | inactive | 
46 | CCCCCCCCC=CCCCCCCCC1=NCCN1CCO | inactive | 
47 | CCOC(=O)c1ccc(N)cc1 | inactive | 
48 | CCCCC(CC)COC(=O)c1ccc(O)cc1 (centres undefined) | inactive | 
49 | CCCCCCCCc1ccc(S(=O)(=O)O)cc1 | inactive | 
50 | CCc1ccc(O)cc1 | inactive | 
51 | COc1ccccc1N=Nc1c(S(=O)(=O)O)cc2cc(S(=O)(=O)O)cc(NC(C)=O)c2c1O | inactive | 
52 | Cc1ccc(S(=O)(=O)Oc2ccc(N=Nc3ccc(-c4ccc(N=Nc5c(O)ccc6cc(S(=O)(=O)O)cc(S(=O)(=O)O)c56)c(C)c4)cc3C)cc2)cc1 |  | 7.03 µM (active)
53 | O=C(Nc1ccc2c(O)c(N=Nc3ccc(N=Nc4ccc(S(=O)(=O)O)cc4)cc3)c(S(=O)(=O)O)cc2c1)c1ccccc1 | inactive | 
54 | CC(C)NCC(O)COc1ccc(CC(N)=O)cc1 (centres undefined) | inactive | 
55 | CC(CN=Cc1ccccc1O)N=Cc1ccccc1O (centres undefined) |  | 6.64 µM (active)
56 | c1ccc(Oc2ccccc2)cc1 | inactive | 

test system: not listed separately; assay: ACEA_AR_antagonist_AUC_viability: ACEA Biosciences xCELLigence Real-Time Cell Analysis on Androgen Receptor Antagonism for Viability (AID 2283776);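 also: area under impedance growth curve at 80 h after dosing as viability; hits lower the growth signal relative to DMSO meaning cytotoxicity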
Outline: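 22Rv1 human prostate cancer cells were seeded on electrode plates, monitored overnight, then exposed to eight 1:4 dilutions from 100 uM final. Impedance-based growth kinetics at 80 h gave an AUC viability endpoint normalized to DMSO.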

Row | SMILES | AC50 | outcome
57 | O=C1OC[C@H](Cc2cccc(O)c2)[C@H]1Cc1cccc(O)c1 | 8.21 µM (active) | 
58 | O=C(O)CCCCCCCCC(=O)O | 2.07 µM (active) | 
59 | Nc1ccc2cc(S(=O)(=O)O)cc(O)c2c1N=Nc1ccccc1C(F)(F)F |  | inactive
60 | O=C(O)c1ccc(O)cc1 |  | inactive
61 | CC(C)CCCCCCCCCCCCCCC(=O)O |  | inactive
62 | CCc1cc(C(C)(C)C)c(O)c(C(C)(C)C)c1 |  | inactive
63 | O=c1c(O)c(-c2ccc(O)cc2)oc2cc(O)cc(O)c12 | 4.77 µM (active) | 
64 | CCc1cc(Cc2cc(CC)cc(C(C)(C)C)c2O)c(O)c(C(C)(C)C)c1 | 22.9 µM (active) | 
65 | [O-]n1ccccc1=S.[O-]n1ccccc1=S.[Zn+2] | 22.9 µM (active) | 
66 | CS(=O)(=O)OCCCCOS(C)(=O)=O |  | inactive
67 | CN(C)c1cccc(O)c1 |  | inactive
68 | CCCCCCCCC=CCCCCCCCC1=NCCN1CCO |  | inactive
69 | CCOC(=O)c1ccc(N)cc1 |  | inactive
70 | CCCCCCCCc1ccc(S(=O)(=O)O)cc1 |  | inactive
71 | CCc1ccc(O)cc1 |  | inactive
72 | COc1ccccc1N=Nc1c(S(=O)(=O)O)cc2cc(S(=O)(=O)O)cc(NC(C)=O)c2c1O |  | inactive
73 | Cc1ccc(S(=O)(=O)Oc2ccc(N=Nc3ccc(-c4ccc(N=Nc5c(O)ccc6cc(S(=O)(=O)O)cc(S(=O)(=O)O)c56)c(C)c4)cc3C)cc2)cc1 | 2.55 µM (active) | 
74 | CC(CN=Cc1ccccc1O)N=Cc1ccccc1O (centres undefined) | 4.63 µM (active) | 
